Reference: the supplement of paper PMC11732987, “Enantioselective OTUD7B fragment discovery through chemoproteomics screening and high-throughput optimisation” (Communications Chemistry, 2025)

Experiments:
Assay in all cases: log2 ratio of Biotin-Ahx-Ub-VS probe labelling (fragment/DMSO); higher = less target engagement (more negative = stronger competition), active = hit call of the paper (q ≤ 0.05, log2 ratio ≤ -1)
Conditions in all cases: compound concentration: 200 uM; treatment time: 3 h
[1] = molecular target: USP34 (UniProt Q70CQ2)
Method in brief: (§1)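 Labelled DUBs from HEK293T lysate were NeutrAvidin-enriched, digested with LysC and trypsin, and run by diaPASEF LC-MS/MS. Before that, each 495 µg sample in Tris/CHAPS/IGEPAL buffer with protease inhibitors was treated in triplicate with fragment at 200 µM or vehicle for 3 h, then with Biotin-Ahx-Ub-VS at 0.5 µM final for 1 h. Values are average log2 ratios of fragment over vehicle by unpaired t-test, based on global-median-normalised Spectronaut label-free quantities from proteins with ≥2 unique peptides.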

[2] = molecular target: T1, USP36 (UniProt Q9P275)
T1 sequence (whole entry): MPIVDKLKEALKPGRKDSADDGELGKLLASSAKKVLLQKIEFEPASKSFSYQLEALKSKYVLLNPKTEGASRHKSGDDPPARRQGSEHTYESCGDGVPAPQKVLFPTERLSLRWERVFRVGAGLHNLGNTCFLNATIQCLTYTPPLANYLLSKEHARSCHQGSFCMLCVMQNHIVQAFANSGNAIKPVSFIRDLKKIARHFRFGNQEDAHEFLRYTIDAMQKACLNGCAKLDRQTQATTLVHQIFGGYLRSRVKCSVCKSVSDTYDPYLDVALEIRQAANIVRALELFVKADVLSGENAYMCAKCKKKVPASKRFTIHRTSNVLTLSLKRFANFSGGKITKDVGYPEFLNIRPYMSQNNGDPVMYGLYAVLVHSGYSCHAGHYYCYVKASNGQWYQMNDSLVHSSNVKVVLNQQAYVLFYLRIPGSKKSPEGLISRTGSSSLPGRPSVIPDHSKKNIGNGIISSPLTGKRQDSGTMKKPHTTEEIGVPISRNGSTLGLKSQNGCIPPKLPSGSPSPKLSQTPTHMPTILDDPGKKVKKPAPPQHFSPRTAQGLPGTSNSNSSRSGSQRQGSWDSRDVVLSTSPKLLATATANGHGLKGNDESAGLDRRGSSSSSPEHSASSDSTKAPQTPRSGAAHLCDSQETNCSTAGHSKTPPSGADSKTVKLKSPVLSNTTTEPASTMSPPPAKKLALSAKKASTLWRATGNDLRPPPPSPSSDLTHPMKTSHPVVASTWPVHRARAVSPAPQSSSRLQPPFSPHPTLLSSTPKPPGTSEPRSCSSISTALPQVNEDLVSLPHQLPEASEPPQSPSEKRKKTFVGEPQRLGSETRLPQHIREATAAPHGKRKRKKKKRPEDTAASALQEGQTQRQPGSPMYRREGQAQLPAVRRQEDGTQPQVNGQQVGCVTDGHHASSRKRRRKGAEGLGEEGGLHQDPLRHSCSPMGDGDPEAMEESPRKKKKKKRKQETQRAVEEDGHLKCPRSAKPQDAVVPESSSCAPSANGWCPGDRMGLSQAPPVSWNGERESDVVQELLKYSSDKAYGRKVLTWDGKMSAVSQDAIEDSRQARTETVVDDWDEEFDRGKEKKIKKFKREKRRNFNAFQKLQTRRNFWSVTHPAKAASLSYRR
Method in brief: as §1

[3] = molecular target: T2, USP38 (UniProt Q8NB14)
T2 sequence (whole entry): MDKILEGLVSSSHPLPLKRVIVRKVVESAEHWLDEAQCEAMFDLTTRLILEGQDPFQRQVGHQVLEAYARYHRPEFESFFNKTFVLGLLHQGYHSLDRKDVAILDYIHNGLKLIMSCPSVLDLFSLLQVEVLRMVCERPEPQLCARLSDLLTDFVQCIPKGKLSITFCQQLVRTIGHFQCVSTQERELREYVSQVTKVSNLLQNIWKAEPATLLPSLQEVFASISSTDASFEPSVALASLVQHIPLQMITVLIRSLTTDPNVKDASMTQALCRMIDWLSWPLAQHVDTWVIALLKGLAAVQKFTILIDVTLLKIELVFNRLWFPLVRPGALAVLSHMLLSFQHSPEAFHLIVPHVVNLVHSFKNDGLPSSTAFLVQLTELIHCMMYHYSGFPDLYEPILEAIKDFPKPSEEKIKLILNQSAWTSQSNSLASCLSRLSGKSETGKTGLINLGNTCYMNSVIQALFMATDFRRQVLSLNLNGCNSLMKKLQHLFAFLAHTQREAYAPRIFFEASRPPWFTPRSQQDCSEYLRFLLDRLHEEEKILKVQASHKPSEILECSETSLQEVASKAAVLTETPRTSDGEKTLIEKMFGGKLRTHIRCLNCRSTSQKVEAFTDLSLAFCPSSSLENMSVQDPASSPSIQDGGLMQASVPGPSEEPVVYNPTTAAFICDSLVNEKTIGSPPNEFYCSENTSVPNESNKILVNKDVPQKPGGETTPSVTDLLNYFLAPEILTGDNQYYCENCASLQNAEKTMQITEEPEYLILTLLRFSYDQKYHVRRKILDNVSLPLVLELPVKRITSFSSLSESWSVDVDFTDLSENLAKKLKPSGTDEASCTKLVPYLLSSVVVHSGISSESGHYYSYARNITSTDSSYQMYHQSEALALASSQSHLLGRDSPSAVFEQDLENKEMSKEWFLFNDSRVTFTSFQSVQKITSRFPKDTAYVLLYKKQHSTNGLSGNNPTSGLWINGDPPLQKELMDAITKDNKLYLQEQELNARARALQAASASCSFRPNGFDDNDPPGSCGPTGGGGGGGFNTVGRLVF
Method in brief: as §1

[4] = molecular target: T3, USP39 (UniProt Q53GS9)
T3 sequence (whole entry): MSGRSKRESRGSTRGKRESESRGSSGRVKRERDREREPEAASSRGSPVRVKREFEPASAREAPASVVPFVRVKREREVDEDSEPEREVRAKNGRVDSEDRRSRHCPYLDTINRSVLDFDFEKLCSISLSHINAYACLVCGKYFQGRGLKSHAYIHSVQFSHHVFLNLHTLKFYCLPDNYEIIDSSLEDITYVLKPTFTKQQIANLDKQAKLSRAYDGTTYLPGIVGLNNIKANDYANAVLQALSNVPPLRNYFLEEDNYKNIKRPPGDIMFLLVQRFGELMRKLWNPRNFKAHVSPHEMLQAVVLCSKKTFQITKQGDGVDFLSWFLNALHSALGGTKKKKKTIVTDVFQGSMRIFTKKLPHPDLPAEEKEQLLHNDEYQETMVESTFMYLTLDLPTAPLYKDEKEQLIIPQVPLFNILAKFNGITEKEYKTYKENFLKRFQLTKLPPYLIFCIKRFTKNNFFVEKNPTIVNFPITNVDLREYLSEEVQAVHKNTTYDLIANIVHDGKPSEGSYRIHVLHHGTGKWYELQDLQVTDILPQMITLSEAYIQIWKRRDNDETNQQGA
Method in brief: as §1

[5] = molecular target: T4, USP4 (UniProt Q13107)
T4 sequence (whole entry): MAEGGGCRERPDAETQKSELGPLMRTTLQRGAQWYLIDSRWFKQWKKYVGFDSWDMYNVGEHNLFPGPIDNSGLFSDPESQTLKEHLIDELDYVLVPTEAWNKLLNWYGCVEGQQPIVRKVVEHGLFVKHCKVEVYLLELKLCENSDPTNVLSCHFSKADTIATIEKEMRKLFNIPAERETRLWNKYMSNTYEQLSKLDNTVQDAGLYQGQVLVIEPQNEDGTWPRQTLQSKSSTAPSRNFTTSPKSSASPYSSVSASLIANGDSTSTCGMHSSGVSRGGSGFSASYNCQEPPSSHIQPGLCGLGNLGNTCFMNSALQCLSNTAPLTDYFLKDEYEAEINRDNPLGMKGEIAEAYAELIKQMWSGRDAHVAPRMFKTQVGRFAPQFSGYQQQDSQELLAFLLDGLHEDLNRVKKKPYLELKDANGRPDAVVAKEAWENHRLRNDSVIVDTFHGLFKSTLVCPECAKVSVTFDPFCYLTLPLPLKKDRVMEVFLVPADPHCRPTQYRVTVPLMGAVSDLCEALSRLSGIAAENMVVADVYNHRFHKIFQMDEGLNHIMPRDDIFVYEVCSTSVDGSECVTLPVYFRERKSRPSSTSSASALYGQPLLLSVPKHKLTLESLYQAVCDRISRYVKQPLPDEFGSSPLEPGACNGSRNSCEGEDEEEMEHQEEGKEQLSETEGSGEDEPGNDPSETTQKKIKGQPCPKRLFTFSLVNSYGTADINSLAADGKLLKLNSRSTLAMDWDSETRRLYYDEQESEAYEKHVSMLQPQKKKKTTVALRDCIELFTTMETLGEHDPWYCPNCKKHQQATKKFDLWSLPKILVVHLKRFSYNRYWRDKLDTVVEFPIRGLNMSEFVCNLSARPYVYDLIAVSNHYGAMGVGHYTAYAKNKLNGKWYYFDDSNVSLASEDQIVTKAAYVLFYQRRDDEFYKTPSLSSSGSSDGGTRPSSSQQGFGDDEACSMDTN
Method in brief: as §1

Measured: log2 ratio of Biotin-Ahx-Ub-VS probe labelling

USP34, sequence (Q70CQ2 whole entry, the tested form may be a part): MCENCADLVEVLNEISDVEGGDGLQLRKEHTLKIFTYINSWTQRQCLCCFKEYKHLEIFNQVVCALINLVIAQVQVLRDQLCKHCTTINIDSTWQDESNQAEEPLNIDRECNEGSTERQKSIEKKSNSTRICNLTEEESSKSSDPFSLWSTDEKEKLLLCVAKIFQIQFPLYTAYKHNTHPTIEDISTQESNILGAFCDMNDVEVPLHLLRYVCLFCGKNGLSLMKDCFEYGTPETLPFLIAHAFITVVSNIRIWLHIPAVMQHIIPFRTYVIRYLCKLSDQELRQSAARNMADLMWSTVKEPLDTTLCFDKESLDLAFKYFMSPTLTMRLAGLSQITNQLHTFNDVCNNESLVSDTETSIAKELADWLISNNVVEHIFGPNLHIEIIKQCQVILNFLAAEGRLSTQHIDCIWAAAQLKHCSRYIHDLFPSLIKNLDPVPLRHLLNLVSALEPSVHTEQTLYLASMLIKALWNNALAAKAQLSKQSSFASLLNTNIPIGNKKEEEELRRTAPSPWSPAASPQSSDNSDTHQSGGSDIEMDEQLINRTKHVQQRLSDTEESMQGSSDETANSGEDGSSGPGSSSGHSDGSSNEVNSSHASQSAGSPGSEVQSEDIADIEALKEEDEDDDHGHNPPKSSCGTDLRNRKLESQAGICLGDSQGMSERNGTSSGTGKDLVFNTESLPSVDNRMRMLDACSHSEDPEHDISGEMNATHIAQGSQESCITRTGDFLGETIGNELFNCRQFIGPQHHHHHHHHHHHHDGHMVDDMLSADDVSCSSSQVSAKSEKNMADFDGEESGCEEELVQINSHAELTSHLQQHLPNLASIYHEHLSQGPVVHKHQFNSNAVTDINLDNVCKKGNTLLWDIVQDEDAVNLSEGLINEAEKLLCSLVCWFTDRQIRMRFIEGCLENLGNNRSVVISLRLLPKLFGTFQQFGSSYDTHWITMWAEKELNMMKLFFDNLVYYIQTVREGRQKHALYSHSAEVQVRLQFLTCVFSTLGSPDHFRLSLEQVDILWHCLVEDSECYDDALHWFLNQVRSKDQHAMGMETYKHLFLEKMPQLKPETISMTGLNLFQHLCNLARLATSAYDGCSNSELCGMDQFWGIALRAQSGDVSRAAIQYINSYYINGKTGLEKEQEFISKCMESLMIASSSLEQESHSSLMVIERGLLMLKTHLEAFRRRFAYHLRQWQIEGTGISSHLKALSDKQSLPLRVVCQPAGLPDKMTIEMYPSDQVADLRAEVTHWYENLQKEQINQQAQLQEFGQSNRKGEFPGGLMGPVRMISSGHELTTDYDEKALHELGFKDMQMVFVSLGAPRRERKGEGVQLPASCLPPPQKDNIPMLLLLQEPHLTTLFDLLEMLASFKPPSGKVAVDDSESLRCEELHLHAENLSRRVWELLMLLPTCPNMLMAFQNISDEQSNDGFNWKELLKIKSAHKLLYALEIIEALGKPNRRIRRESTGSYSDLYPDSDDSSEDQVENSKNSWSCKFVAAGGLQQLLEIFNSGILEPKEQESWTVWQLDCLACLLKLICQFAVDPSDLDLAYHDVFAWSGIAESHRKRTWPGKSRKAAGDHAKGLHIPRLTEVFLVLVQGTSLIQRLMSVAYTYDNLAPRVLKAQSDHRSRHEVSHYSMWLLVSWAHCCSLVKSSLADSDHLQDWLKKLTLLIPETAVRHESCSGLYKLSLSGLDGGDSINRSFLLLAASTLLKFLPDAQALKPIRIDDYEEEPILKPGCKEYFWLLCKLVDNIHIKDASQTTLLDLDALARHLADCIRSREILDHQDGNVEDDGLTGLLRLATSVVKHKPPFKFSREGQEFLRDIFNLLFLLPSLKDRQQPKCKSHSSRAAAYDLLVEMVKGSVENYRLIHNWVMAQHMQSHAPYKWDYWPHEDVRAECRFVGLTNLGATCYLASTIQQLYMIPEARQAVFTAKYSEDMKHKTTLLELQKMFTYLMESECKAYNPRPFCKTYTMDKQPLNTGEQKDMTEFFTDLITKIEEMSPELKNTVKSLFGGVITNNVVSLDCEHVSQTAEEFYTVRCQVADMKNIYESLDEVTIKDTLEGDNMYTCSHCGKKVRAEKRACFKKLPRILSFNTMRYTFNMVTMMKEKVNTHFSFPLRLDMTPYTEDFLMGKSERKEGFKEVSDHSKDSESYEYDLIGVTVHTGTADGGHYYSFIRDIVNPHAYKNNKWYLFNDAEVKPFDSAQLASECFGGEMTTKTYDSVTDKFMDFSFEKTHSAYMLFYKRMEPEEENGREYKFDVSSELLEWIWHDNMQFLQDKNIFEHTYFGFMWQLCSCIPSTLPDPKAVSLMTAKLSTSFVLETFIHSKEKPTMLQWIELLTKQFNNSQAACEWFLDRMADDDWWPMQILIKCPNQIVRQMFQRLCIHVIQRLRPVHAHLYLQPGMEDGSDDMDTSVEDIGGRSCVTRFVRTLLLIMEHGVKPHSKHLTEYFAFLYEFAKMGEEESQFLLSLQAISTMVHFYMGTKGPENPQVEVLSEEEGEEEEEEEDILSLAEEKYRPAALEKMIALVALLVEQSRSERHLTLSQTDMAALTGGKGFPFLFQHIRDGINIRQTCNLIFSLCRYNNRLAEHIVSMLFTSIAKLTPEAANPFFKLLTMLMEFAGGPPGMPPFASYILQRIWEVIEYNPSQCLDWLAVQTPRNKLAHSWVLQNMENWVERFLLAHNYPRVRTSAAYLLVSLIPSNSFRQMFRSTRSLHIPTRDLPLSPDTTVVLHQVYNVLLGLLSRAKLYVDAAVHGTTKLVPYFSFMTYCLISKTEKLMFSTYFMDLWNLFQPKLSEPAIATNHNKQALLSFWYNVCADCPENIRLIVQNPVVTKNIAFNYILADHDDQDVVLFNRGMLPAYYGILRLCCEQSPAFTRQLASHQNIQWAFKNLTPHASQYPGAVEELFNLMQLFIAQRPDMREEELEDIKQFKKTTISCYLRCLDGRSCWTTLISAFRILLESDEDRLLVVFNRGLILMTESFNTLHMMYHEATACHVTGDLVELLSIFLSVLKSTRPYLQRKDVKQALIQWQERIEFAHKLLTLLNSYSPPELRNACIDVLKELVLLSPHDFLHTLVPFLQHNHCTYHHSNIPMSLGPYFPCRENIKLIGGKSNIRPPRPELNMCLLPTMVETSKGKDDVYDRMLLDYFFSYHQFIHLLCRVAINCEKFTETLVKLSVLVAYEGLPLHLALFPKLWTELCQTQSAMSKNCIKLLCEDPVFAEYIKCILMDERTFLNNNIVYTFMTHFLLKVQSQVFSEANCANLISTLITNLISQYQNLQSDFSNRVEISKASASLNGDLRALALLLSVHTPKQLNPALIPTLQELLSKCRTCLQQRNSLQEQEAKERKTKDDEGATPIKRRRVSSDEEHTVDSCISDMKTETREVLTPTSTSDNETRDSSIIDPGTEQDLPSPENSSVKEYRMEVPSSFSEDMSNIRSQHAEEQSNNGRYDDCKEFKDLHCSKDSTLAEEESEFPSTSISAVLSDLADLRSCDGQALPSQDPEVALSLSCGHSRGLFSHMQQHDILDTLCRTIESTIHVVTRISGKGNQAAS

Cc1ccc(N(CCC#N)C(=O)CCl)cc1C
inactive: [1] -0.0882 | [2] -0.062 | [3] -0.15 | [4] 0.18 | [5] 0.0498
